Test [1] can be described thus: small molecules captured by biotinylated probe aFSTL3 – biochemical, small-molecule microarray, fluorescence 635/667, stem cell growth factor project, primary screen (AID 1064).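 Also: measures binding of the biotinylated anti-FSTL3 antibody to printed compounds.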 The note with it: higher = more signal.
Test [2] in a line: binders from COS7 lysate, DM2A8 probe, primary screen, torsin A project, cell lysate, small-molecule microarray, fluorescence 635/667 (AID 1065). Particulars: higher = more signal, COS7 lysate expressing mutant human TOR1A.
Test [3] can be described thus: small molecules captured by biotinylated probe aFGF2 – biochemical, small-molecule microarray, fluorescence 635/667, stem cell growth factor project, primary screen (AID 1067).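 Also: measures binding of biotinylated aFGF2 protein to printed compounds on slides; z-score merges feature fluorescence and signal-to-noise across triplicate slides.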 The note with it: higher = more signal.
Test [4] in a line: small molecules captured by biotinylated probe aFGF10 – biochemical, small-molecule microarray, fluorescence 635/667, stem cell growth factor project, primary screen (AID 1071).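 Also: score merges 667 nm spot intensity and signal to noise from triplicate slides.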 Particulars: higher = more signal.
Test [5] has as its target Neurogenic locus notch homolog protein 2 (Homo sapiens) (UniProt Q04721). In words: small molecules binding Notch2 protein – biochemical, small-molecule microarray, 635 nm fluorescence, stem cell growth factors, primary screen (AID 1073). Particulars: higher = more signal.
In test [6] the target is Pro-neuregulin-1, membrane-bound isoform (Homo sapiens) (UniProt Q02297). In words: small molecules binding neuregulin-1 protein – biochemical, small-molecule microarray, fluorescence 635/667, psychiatric disease protein project, primary screen (AID 1075).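 Also: score combines 667 nm spot fluorescence with signal to noise.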 Particulars: NRG1 binding, 635 nm fluorescence, higher = more signal.
Test [7] concerns Neuregulin-1 EGF-like domain. The test can be described thus: small molecules binding NRG1 EGF domain – biochemical, small-molecule microarray, 635 nm fluorescence, primary screen (AID 1081).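 Also: binding of the protein to compounds printed on small-molecule microarray slides.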 Particulars: higher = more signal.
Test [8] is described as follows: FRG1 expression reporter modulators in myotubes – cell-based, C2C12 myotubes, firefly/Renilla luciferase, luminescence, FRG1 inhibition for FSHD, primary screen (AID 1084). Particulars: FRG1 promoter luciferase, higher = more signal, called active from +8 up or from −8 down.
Test [9] can be described thus: small molecules captured by biotinylated probe aFST – biochemical, small-molecule microarray, fluorescence 635/667, stem cell growth factor project, primary screen (AID 1086).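 Also: score merges 667 nm fluorescence with signal-to-noise of each printed compound spot.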 The note with it: higher = more signal.
The nature of test [10]: binders of probe aHhip on microarray, primary screen, stem cell growth factor project, biochemical, small-molecule microarray, fluorescence 635/667 (AID 1087).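 Also: score merges spot fluorescence at 667nm with spot signal to noise ratio.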 Particulars: higher = more signal.
Test [11] concerns PRMT1 (protein arginine N-methyltransferase 1). The test can be described thus: small molecules binding arginine methyltransferase PRMT1 – biochemical, small-molecule microarray, 635 nm fluorescence, primary screen (AID 1088).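 Also: binding of Prmt1 protein to compounds spotted on small-molecule microarray slides.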 The note with it: higher = more signal.
A short description of test [12]: growth effects on S. cerevisiae YJM789 – YJM789 clinical isolate, OD600, 24 h, basal, primary screen (AID 1089).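 Also: growth of clinical yeast isolate S. cerevisiae YJM 789 seeded 1000 cells per well; test concentration not given here.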 The note with it: higher = more signal, called active from +8 up or from −8 down.
A short description of test [13]: S. pombe growth modifiers, basal conditions – strain 972, OD600, 24 h, no modulator, primary screen (AID 1090).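 Also: basal condition with compound alone and no growth modifier present; test concentration not given here.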 Particulars: S. pombe 972 growth, higher = more signal, called active from +8 up or from −8 down.
A short description of test [14]: budding yeast growth modifiers under rapamycin – strain BY4716, OD600, 96 h, primary screen (AID 1091). Also: test concentration not given here. The note with it: S. cerevisiae BY4716 + rapamycin, higher = more signal, called active from +8 up or from −8 down.
Test [15] concerns the target Torsin-1A-interacting protein 2 (Homo sapiens) (UniProt Q8NFQ8). The test can be described thus: small molecules binding lysate-expressed LULL1 – cell lysate, human LULL1 lysate, 635/667 nm fluorescence, primary screen (AID 1092).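 Also: probe is lysate of COS7 cells overexpressing human LULL1; score merges per-feature 667 nm fluorescence with signal-to-noise.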 Particulars: small-molecule microarray, hLULL1 lysate binding, 635 nm fluorescence; higher = more signal.
Test [16] is described as follows: optical density change of DRC41 E. coli – strain DRC41, OD650, 24 h, E. coli filamentation project, primary screen (AID 1093).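 Also: MC1000 strain lacking acrAB efflux and sulA so SOS filamentation is blocked; test concentration not given here.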 Particulars: E. coli DRC41 growth, higher = more signal, called active from +8 up or from −8 down.
Test [17] in a line: probe aLefty2 binding to arrayed compounds – biochemical, biotinylated probe, 635/667 nm fluorescence, primary screen (AID 1094).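 Also: score merges spot fluorescence near 667 nm with spot signal-to-noise ratio.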 The note with it: small-molecule microarray, higher = more signal.
Test [18] concerns Noggin (protein binding on small-molecule microarray). In words: small molecules binding Noggin protein – biochemical, 635/667 nm fluorescence, primary screen (AID 1095).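 Also: score merges 667 nm feature fluorescence with signal to noise over triplicate slides.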 Particulars: 635 nm fluorescence, higher = more signal.
Test [19] has as its target Neurogenic locus notch homolog protein 3 (Homo sapiens) (UniProt Q9UM47). In words: small molecules binding NOTCH3 protein – biochemical, 635/667 nm fluorescence, primary screen (AID 1096). Particulars: small-molecule microarray, 635 nm fluorescence, higher = more signal.
Test [20] is described as follows: probe aEGFR binding to arrayed compounds – biochemical, biotinylated probe, 635/667 nm fluorescence, primary screen (AID 1097).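 Also: probe is a biotinylated anti-EGFR antibody binding compounds printed on slides; score combines fluorescence near 667 nm and signal to noise of each spot.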 The note with it: small-molecule microarray, higher = more signal.

Each structure is given as a SMILES string. Calls of active or inactive are those of the source.

Torsin-1A-interacting protein 2 (Homo sapiens), sequence (Q8NFQ8 whole entry, looked up): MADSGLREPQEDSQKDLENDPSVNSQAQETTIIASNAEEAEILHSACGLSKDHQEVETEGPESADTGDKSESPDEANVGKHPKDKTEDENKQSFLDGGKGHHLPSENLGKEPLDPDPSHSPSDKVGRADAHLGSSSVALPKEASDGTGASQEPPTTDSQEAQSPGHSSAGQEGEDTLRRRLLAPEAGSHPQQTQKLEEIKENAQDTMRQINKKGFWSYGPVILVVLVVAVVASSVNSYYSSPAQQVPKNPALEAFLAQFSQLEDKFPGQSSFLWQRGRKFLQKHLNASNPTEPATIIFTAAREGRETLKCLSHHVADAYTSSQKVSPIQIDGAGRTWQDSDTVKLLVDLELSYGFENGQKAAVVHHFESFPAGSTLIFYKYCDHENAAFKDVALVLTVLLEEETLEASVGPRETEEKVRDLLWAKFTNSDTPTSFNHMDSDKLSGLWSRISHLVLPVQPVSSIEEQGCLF
Neurogenic locus notch homolog protein 2 (Homo sapiens), sequence (Q04721 whole entry, looked up, canonical isoform): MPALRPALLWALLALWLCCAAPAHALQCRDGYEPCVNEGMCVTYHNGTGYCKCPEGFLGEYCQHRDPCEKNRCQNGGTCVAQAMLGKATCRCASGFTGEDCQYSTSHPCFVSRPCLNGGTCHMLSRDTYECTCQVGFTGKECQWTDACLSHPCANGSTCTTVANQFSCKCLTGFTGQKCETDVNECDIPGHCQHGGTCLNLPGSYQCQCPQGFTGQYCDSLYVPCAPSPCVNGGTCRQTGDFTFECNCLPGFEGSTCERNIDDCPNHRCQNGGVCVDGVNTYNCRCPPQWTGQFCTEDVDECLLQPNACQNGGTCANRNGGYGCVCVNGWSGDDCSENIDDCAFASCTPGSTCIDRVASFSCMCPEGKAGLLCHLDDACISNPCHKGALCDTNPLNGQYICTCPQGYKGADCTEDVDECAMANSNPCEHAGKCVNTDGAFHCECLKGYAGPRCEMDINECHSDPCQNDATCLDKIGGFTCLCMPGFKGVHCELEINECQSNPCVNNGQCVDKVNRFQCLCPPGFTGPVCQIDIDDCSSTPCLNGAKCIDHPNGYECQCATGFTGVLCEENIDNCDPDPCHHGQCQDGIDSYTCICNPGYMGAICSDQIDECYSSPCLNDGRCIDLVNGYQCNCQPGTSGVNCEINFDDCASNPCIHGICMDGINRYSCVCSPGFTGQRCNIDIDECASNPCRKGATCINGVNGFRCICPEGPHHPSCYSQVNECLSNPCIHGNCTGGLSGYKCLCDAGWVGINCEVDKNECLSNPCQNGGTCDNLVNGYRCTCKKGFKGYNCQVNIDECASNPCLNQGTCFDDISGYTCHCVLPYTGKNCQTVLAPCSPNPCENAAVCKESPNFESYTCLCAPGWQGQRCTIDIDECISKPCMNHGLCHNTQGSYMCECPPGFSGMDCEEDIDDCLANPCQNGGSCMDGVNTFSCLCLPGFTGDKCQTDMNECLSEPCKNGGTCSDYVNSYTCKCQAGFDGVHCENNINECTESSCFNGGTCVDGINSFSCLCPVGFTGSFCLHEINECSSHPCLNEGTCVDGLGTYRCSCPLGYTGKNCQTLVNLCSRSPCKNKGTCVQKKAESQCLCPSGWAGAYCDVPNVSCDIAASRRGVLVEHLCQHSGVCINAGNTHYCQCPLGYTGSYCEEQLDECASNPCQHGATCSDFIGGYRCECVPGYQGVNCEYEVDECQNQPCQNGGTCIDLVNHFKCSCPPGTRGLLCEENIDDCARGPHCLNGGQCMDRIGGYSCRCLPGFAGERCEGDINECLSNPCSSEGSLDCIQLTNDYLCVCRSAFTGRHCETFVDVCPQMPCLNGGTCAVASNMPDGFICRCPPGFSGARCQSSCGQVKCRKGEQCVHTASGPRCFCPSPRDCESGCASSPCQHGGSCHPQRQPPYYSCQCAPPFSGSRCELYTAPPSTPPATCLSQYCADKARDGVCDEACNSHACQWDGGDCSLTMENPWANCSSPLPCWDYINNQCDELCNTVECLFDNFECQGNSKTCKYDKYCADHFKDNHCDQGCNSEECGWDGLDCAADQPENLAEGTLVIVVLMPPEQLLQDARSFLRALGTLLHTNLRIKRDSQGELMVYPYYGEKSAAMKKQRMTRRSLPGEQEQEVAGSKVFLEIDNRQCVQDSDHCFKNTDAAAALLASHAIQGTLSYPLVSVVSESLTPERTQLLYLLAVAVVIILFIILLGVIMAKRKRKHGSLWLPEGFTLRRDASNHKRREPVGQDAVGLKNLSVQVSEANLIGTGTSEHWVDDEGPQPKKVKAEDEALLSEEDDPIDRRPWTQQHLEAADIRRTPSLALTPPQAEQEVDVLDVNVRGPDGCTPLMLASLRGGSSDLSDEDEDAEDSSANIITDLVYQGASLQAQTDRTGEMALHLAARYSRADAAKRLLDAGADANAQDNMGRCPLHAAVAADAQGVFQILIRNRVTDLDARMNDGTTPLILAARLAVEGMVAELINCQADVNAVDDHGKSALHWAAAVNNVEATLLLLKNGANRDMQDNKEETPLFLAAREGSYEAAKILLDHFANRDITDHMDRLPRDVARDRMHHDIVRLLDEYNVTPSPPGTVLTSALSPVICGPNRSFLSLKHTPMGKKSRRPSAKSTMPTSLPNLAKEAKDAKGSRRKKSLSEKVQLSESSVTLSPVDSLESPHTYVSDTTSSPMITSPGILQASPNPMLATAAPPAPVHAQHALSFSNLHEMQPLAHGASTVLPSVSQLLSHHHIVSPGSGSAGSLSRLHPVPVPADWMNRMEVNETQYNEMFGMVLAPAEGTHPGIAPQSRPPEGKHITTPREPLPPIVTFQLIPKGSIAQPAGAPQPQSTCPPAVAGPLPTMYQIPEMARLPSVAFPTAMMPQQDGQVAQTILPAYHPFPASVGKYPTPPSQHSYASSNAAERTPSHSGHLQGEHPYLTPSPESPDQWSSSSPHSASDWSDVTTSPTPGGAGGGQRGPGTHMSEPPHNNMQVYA
Pro-neuregulin-1, membrane-bound isoform (Homo sapiens), sequence (Q02297 whole entry, looked up, the tested form may be a part, canonical isoform): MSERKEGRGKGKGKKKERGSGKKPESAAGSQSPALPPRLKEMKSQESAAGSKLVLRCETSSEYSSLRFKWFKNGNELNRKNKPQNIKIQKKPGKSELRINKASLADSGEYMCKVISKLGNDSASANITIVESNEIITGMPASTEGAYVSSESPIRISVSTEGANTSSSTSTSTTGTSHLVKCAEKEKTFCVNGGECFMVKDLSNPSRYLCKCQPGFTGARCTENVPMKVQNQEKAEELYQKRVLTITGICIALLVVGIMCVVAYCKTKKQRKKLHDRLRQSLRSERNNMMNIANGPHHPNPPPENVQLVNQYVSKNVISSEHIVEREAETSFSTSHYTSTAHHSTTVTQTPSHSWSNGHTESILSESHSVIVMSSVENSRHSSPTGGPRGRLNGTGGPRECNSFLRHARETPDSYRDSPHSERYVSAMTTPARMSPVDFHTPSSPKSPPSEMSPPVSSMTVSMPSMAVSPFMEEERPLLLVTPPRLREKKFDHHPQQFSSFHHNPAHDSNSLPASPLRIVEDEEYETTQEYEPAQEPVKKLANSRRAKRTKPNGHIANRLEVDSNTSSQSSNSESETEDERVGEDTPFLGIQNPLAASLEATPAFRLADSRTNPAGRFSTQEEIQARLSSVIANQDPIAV

Regarding `CCCC/C=C/[C@H]([C@@H](O)Cc1ccccc1)N(CC#Cc1ccccc1)Cc1ccccc1Br`, the composite z-score in test [1] was 1.22; in test [2], -0.37; in test [3], -0.21; in [4], -1.17; in test [5], -0.749; in test [6], -0.169. For the same compound, the composite z-score is -0.291 in [7]; -0.74 in [9]; -0.584 in [10]; -0.439 in test [11]; -0.0817 in test [15]; 0.0735 in [17]. Further, the composite z-score in test [18] was -2.07; in test [19], -1.4; in [20], -0.428. Also, the z-score was -0.506 (inactive) in test [8]; 0.933 (inactive) in test [12]; -0.972 (inactive) in test [13]; 0.0956 (inactive) in test [14]; 2.92 (inactive) in [16].

Turning to `Cc1ccc(N2C(=O)c3ccccc3[C@](C)(C(=O)NCC(C)C)[C@@H]2c2ccc(CO)cc2)nc1`, the composite z-score in test [1] was 0.572; in test [2], -0.48; in [3], 0.0988; in [4], -0.662; in [5] it was -1.02; in test [6] it was -1.05. The composite z-score in test [7] was 1.4; in [9] it was -0.542; in test [10], 0.74; in [11], -0.644; in test [15] it was -1.71; in test [17], 0.456. The composite z-score in [18] was -1.22; in [19], -1.62; in [20] it was 0.32. Also, the z-score was 0.613 (inactive) in [8]; 0.42 (inactive) in test [12]; 0.374 (inactive) in [13]; 1.43 (inactive) in test [14]; -0.277 (inactive) in test [16].

For `CCN1C(C)=C(C(=O)OC)[C@@H](c2ccccc2)N2C(=O)[C@@]3(C(=O)OC)O[C@@]12[C@@H]1C(=O)N(c2ccccc2)C(=O)[C@@H]13`, the composite z-score is -0.418 in [1]; 0.833 in test [2]; -0.0924 in test [3]; 0.877 in test [4]; 1.14 in test [5]; 0.75 in test [6]. The composite z-score in [7] is 0.892; in test [9], 0.585; in [10], 0.122; in [11], 1.22; in [15], 1.2; in test [17], -0.19. Further, the values for the composite z-score in [18], in test [19] and in test [20] were 1.21, 0.983 and -0.087, respectively. Also, the z-score in test [8] is -0.909 (inactive); in test [12] it was -0.806 (inactive); in [13], -1.23 (inactive); in test [14], -0.325 (inactive); in [16], -0.0256 (inactive).

As to `COC(=O)C[C@H]1O[C@]2(C(=O)N(C)c3ccccc32)[C@@H](C)[C@@H]1[Si](C)(C)c1ccc(OC)cc1`, the composite z-score was -0.352 in test [1]; 0.0371 in [2]; -0.005 in [3]; 0.791 in test [4]; 0.146 in test [5]; 0.367 in [6]. Further, the composite z-score in test [7] is 1.06; in test [9], 0.673; in [10] it was -0.0645; in test [11], 0.53; in test [15] it was 0.49; in test [17], -0.0667. Further, the composite z-score in [18] was determined as 1.07; in [19] it was 0.622; in [20], 0.0104. In addition, the z-score is -2.07 (inactive) in test [8]; -3.04 (inactive) in test [12]; -16.7 (active) in test [13]; -1.54 (inactive) in test [14]; 1.67 (inactive) in test [16].

`NC(=O)[C@H]1[C@@H]2C(=O)O[C@@H](c3ccccc3)[C@@H](c3ccccc3)N2[C@@H](c2ccc(O)cc2)[C@]12C(=O)Nc1ccc(C#CCCO)cc12`: the composite z-score is 0.545 in test [1]; -0.831 in [2]; -0.12 in test [3]; -0.861 in [4]; -0.982 in test [5]; -0.0709 in [6]. Moreover, the composite z-score in test [7] is 1.12; in test [9], -0.605; in test [10], -0.251; in test [11], -0.484; in test [15], 0.497; in test [17], -0.05. The composite z-score in test [18] is -1.02; in test [19] it was -0.714; in test [20], -0.112. Further, the z-score was -0.89 (inactive) in test [8]; -0.178 (inactive) in [12]; -0.196 (inactive) in test [13]; -0.503 (inactive) in test [14]; 0.0528 (inactive) in [16].

Source of the values: PubChem BioAssay.
